# Laboratory results: PubChem BioAssay (Tox21)
# Several values for one entry are separate records, joined by “and”; a condition that tells them apart may be missing. Equal entries are not always repeated. Records with an inconclusive call do not appear. Where a call stands in place of a potency, no number is given. Some structures have more than one record in an assay (separate samples or runs), and their calls can disagree. Activity calls are given as the source filed them. Calls follow the shape of the full dose curve.
# Experiment: qHTS assay to identify small molecule antagonists of the sonic hedgehog signaling (Shh) pathway (AID 1259369); also: nearly all actives have a fitted effect of over 45% in size
# Conditions: NIH/3T3 Gli1-Luc reporter, Shh antagonist, luminescence 24 h; series mostly up to 92.4 µM; activity change, negative = inhibition: at the top concentration
# Excerpt: U.S. Tox21 Program National Center for Advancing Translational Sciences [NCATS] NIH Chemical Genomics Center [NCGC] U.S. Environmental Protection Agency [EPA] National Institutes of Environmental Health Sciences [NIEHS] National Toxicology Program [NTP] U.S. Food and Drug Administration [FDA] Tox21 Assay Overview: The sonic hedgehog (Shh) pathway is essential for normal embryonic development. Dysregulation of the Shh pathway can cause severe developmental defects in organs. Therefore chemicals that interfere with the pathway are potential developmental toxicants. A cell line designated 3T3Gli1-Luc (DMB/OARSA/CFSAN/FDA, Laurel, MD), a NIH/3T3 derived clone containing stably integrated Gli1-Luc reporter is used to detect chemical interference of the Shh pathway, by changes in the expression of the firefly Luc gene under the control of the Gli1 transcriptional response element. This cell line was used to screen Tox21 libraries for identifying and prioritizing the potential developmental toxicants that interfere Shh pathway. Conditioned medium-stimulated mode was used to screen for chemicals inhibiting Shh signaling.
# Tox21 Assay Protocol Summary: 3T3 Gli1-Luc cells were dispensed at 2,000 per well in 5uL of culture medium into white solid bottom 1536-well plates (Greiner Bio-One, Monroe, NC) using a Multidrop Combi (Thermo Scientific, Waltham, MA) dispenser. The assay plates were incubated at 37 C and 5% CO2 for 4hr, and then 23nL of compounds dissolved in DMSO and positive control were transferred using a Pintool station (Wako, San Diego, CA). The compound transfer was followed by the addition of 1ul conditioned medium or assay buffer using two separate tips of Flying Reagent Dispenser (FRD, Aurora Discovery, San Diego, CA). The assay plates were incubated at 37C and 5% CO2 for 24hr. For luciferase read, 4uL of Amplite Luciferase reporter gene assay reagent (AAT Bioquest, Inc. Sunnyvale, CA) was added to each well of the assay plates using FRD and incubated at room temperature for 30min. The luminescence signal was measured using a ViewLux plate reader (Perkin Elmer, Shelton, CT).
# Potency is read from the fitted curve at half-maximal effect.
Structure (SMILES),Potency,"activity change, negative = inhibition"
Cc1cc(Cl)ccc1N,inactive,
COP(=O)(OC)OC=C(Cl)Cl,inactive,
CCCCCCCCCCCCOS(=O)(=O)O,inactive,
CCCC[N+]1(C)CCCC1,inactive,
N#CS,inactive,
O=c1[nH]c(=O)n(Cl)c(=O)n1Cl,inactive,
CCC[N+]1(C)CCCCC1,inactive,
CCNc1nc(Cl)nc(NCC)n1,2.16 µM (active) and inactive,
Cc1cc(-c2ccc(N)c(C)c2)ccc1N,8.73 µM (active),
C[C@]12CCC(=O)C=C1CC[C@@H]1[C@@H]2CC[C@]2(C)C(=O)CC[C@@H]12,15.1 µM (active) and 13.7 µM (active) and inactive,
CC(Cl)(Cl)C(=O)O,,-0.934% (inactive)
CNC,inactive,
CCn1cc[n+](C)c1C,inactive,
O=c1nc(O)n(Cl)c(=O)n1Cl,inactive,
CCCC[n+]1cccc(C)c1,inactive,
CC[N+](CC)(CC)CC,inactive,
CCCC[n+]1ccc(C)cc1,inactive and 24.2 µM (active) and 13.7 µM (active),
O=P1(N(CCCl)CCCl)NCCCO1 (stereo not given),inactive,
CCCCCCCCCCCCCC[P+](CCCCCC)(CCCCCC)CCCCCC,1.09 µM (active) and 1.1 µM (active) and 769 nM (active),
O=C(O)COc1ccc(Cl)cc1Cl,inactive,

Structure (SMILES),Potency,"activity change, negative = inhibition"
O=S(=O)(O)O,inactive,
O=C(O)C(Cl)(Cl)Cl,inactive,
CCC(=O)C(CC(C)N(C)C)(c1ccccc1)c1ccccc1 (stereo not given),24.4 µM (active) and inactive,
CC(=O)O,inactive,
O=[N+]([O-])O,inactive,
CCCCCCn1cc[n+](C)c1,7.74 µM (active) and 89.9 nM (active),
CCCC[n+]1ccccc1,inactive,
CC[n+]1ccccc1,inactive and 429 nM (active),
O=C(O)c1ccccc1O,inactive,
COCC(=O)N(c1c(C)cccc1C)C(C)C(=O)OC (stereo not given),inactive,
CCCCn1cc[n+](C)c1C,inactive,
CCOP(=S)(OCC)Oc1ccc2c(C)c(Cl)c(=O)oc2c1,13.8 µM (active),
C[N+](C)(C)Cc1ccccc1,inactive,
O=C(O)C(Cl)Cl,inactive,
CCCCn1cc[n+](C)c1,inactive,
CC(=O)[O][Hg][c]1ccccc1,121 nM (active) and 61.1 nM (active) and 8.4 nM (active),
OCCOc1ccccc1,inactive,
CCCC[N+]1(C)CCCCC1,inactive,
CC[N+]1(C)CCCC1,39.5 µM (active) and inactive,
COP(=O)(OC)C(O)C(Cl)(Cl)Cl (stereo not given),inactive,
